In PMC7862700, “An all-to-all approach to the identification of sequence-specific readers for epigenetic DNA modifications on cytosine”:

Legend:
Experiment in all cases: DAPPL (digital affinity profiling via proximity ligation, sequencing); 10 mM Tris-HCl pH 7.5, 50 mM NaCl, 1 mM DTT, 4% glycerol, room temperature, 30 min; GST-TFs on glutathione beads, 16-mer random dsDNA library, 0.1% formaldehyde crosslink after washing; high values mean tight binding
Conditions in all cases: protein: recombinant; tags: N-terminal GST; dsDNA, one strand shown
FEV = target: T1, FEV (Homo sapiens, UniProt Q99581 1-238)
T1 sequence: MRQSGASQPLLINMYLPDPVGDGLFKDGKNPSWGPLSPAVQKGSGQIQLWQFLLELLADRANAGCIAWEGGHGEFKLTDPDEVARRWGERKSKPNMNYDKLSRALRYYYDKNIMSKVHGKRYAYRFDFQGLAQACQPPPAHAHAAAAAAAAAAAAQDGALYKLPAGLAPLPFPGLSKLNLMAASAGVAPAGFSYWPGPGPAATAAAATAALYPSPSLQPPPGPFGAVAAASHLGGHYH
How it was run: (§1)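 Pools of DNA-barcoded human transcription factors, expressed in yeast as GST fusions on glutathione beads and combined with a tag-only sample, were incubated with 200 nmole of a 16-mer random double-stranded DNA library. Incubation took 30 min at room temperature in Tris/NaCl/DTT/glycerol buffer and was followed by washing, 0.1% formaldehyde crosslinking, proximity ligation (BsaI/T4 ligase, 1 h, 37 °C), PCR amplification and sequencing on an Illumina NextSeq500. Binding signal is the ratio of a hexamer's read frequency for a factor to its frequency for the tag-only sample.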

ETV5 = ETV5 (Homo sapiens, UniProt P41161 1-510)
How it was run: as §1

SPIC = target: T2, SPIC (Homo sapiens, UniProt Q8N5J4 1-248)
T2 sequence: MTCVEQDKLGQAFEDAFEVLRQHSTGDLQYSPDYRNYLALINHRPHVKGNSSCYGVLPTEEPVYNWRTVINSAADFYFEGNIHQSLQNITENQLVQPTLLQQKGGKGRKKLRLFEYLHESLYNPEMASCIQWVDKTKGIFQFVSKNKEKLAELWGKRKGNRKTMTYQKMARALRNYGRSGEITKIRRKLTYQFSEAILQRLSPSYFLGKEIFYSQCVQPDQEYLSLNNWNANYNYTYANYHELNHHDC
How it was run: as §1

ELF4 = ELF4 (Homo sapiens, UniProt Q99607 1-663)
How it was run: as §1

ELK4 = target: T3, ELK4 (Homo sapiens, UniProt P28324-2 1-405)
T3 sequence: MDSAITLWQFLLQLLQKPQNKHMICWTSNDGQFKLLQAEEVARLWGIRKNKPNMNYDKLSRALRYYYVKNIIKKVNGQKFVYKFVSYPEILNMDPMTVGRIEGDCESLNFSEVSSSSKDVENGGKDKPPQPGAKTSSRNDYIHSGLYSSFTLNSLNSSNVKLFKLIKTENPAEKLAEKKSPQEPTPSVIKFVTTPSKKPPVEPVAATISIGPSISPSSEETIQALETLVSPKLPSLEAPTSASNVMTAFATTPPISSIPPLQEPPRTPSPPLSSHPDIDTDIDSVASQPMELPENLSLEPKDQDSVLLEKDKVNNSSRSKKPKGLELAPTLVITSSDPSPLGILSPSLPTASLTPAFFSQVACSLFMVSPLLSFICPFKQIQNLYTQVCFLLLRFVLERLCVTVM
How it was run: as §1

ETV2 = target: T4, ETV2 (Homo sapiens, UniProt O00321 1-342)
T4 sequence: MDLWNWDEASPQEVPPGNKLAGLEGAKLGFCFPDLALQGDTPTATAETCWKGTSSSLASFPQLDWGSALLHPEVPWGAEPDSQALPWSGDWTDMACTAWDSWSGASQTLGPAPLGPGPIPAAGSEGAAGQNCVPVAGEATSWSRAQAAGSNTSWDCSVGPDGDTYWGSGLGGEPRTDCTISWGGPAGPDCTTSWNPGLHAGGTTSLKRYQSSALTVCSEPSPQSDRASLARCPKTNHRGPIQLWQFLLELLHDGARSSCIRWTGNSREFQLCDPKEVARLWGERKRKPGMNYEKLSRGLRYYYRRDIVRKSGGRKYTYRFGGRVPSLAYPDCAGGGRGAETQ
How it was run: as §1

ELF3 = target: T5, ELF3 (Homo sapiens, UniProt P78545 1-371)
T5 sequence: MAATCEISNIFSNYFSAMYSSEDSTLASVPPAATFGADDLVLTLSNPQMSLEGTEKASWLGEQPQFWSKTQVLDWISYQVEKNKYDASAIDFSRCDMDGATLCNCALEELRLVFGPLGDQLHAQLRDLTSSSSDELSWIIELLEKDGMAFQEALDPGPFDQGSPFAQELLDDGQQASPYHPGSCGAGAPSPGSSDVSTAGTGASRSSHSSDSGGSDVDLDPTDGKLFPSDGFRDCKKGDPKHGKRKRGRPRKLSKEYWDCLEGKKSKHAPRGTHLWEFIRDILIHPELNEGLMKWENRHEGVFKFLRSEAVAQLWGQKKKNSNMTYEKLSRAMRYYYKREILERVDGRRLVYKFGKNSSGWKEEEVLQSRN
How it was run: as §1

ETV1 = ETV1 (Homo sapiens, UniProt P50549 1-477)
How it was run: as §1

CRX = CRX (Homo sapiens, UniProt O43186 1-299)
How it was run: as §1

Sequence of ELF4 (Q99607 whole entry): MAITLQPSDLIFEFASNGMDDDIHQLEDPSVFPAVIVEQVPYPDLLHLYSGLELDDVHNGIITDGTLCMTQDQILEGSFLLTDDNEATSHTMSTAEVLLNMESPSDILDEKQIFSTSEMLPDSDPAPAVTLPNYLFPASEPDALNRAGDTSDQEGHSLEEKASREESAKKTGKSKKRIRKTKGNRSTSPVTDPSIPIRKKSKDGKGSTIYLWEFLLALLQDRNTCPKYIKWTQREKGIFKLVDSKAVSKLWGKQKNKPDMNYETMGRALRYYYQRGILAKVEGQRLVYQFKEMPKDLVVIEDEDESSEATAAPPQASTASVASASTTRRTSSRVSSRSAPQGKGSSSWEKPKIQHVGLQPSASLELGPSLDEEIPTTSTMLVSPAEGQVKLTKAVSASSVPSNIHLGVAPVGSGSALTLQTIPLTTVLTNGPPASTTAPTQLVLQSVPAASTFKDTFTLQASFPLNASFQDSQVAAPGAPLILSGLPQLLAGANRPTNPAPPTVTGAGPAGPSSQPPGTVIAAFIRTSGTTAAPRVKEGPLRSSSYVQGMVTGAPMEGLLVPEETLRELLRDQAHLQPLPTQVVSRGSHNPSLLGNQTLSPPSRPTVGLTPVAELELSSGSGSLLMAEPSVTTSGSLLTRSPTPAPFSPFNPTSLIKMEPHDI
Sequence of ETV5 (P41161 whole entry): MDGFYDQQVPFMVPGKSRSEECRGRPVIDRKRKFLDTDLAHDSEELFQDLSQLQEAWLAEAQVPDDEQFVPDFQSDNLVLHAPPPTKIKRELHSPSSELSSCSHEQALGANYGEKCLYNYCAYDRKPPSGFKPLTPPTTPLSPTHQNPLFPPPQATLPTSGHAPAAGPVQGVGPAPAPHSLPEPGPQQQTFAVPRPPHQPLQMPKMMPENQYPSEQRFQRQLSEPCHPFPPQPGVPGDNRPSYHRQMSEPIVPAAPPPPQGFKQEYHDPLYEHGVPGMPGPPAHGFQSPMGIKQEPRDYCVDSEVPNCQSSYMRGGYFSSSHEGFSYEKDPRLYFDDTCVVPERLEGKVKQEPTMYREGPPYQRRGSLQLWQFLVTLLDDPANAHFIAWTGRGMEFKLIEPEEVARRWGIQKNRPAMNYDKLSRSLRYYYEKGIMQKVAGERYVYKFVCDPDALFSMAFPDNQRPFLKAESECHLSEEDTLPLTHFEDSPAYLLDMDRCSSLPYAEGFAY
Sequence of ETV1 (P50549 whole entry): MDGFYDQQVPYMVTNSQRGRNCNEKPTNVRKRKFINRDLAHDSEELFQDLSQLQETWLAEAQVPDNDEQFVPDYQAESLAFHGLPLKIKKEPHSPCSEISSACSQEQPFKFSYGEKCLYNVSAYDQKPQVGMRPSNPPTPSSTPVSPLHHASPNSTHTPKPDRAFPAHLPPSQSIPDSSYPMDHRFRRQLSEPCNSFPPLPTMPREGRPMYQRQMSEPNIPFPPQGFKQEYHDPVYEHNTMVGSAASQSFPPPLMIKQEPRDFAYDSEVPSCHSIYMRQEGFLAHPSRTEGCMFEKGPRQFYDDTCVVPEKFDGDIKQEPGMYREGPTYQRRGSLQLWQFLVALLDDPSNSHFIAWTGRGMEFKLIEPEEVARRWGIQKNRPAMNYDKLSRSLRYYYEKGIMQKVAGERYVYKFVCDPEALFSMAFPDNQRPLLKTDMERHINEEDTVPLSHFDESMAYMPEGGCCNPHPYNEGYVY
Sequence of CRX (O43186 whole entry): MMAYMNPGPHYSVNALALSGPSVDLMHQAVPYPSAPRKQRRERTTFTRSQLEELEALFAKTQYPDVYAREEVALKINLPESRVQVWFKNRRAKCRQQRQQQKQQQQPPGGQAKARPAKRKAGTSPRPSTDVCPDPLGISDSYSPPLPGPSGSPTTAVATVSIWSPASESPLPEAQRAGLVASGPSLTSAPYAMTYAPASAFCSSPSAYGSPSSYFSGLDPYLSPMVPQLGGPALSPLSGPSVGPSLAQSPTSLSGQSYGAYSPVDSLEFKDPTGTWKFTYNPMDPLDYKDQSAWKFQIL

Sequence	binding signal (FEV)	binding signal (ETV5)	binding signal (SPIC)	binding signal (ELF4)	binding signal (ELK4)	binding signal (ETV2)	binding signal (ELF3)	binding signal (ETV1)	binding signal (CRX)
ACAGGA	1.18 fold enrichment (6-mer frequency, TF over GST control)	1.19 fold enrichment (6-mer frequency, TF over GST control)	1.07 fold enrichment (6-mer frequency, TF over GST control)	1.04 fold enrichment (6-mer frequency, TF over GST control)	1.04 fold enrichment (6-mer frequency, TF over GST control)	1.06 fold enrichment (6-mer frequency, TF over GST control)	1.15 fold enrichment (6-mer frequency, TF over GST control)	1.16 fold enrichment (6-mer frequency, TF over GST control)	
GTCACT	1.18 fold enrichment (6-mer frequency, TF over GST control)	1.14 fold enrichment (6-mer frequency, TF over GST control)	1.01 fold enrichment (6-mer frequency, TF over GST control)	1.09 fold enrichment (6-mer frequency, TF over GST control)	1.07 fold enrichment (6-mer frequency, TF over GST control)	1.14 fold enrichment (6-mer frequency, TF over GST control)	1.26 fold enrichment (6-mer frequency, TF over GST control)		
AGTGGC	1.43 fold enrichment (6-mer frequency, TF over GST control)	1.24 fold enrichment (6-mer frequency, TF over GST control)	1.16 fold enrichment (6-mer frequency, TF over GST control)	1.19 fold enrichment (6-mer frequency, TF over GST control)	1.24 fold enrichment (6-mer frequency, TF over GST control)	1.18 fold enrichment (6-mer frequency, TF over GST control)	1.36 fold enrichment (6-mer frequency, TF over GST control)	1.16 fold enrichment (6-mer frequency, TF over GST control)	
TCCGCG	1.2 fold enrichment (6-mer frequency, TF over GST control)	1.33 fold enrichment (6-mer frequency, TF over GST control)	1.18 fold enrichment (6-mer frequency, TF over GST control)	1.23 fold enrichment (6-mer frequency, TF over GST control)	1.32 fold enrichment (6-mer frequency, TF over GST control)	1.32 fold enrichment (6-mer frequency, TF over GST control)	1.08 fold enrichment (6-mer frequency, TF over GST control)	1.33 fold enrichment (6-mer frequency, TF over GST control)	
CGTTAC	1.13 fold enrichment (6-mer frequency, TF over GST control)	1.08 fold enrichment (6-mer frequency, TF over GST control)	1.05 fold enrichment (6-mer frequency, TF over GST control)	1.07 fold enrichment (6-mer frequency, TF over GST control)	1.02 fold enrichment (6-mer frequency, TF over GST control)	1.02 fold enrichment (6-mer frequency, TF over GST control)	1.04 fold enrichment (6-mer frequency, TF over GST control)	1.17 fold enrichment (6-mer frequency, TF over GST control)	
GCGCTC	1.06 fold enrichment (6-mer frequency, TF over GST control)	1.13 fold enrichment (6-mer frequency, TF over GST control)	1.04 fold enrichment (6-mer frequency, TF over GST control)	1.24 fold enrichment (6-mer frequency, TF over GST control)	1.19 fold enrichment (6-mer frequency, TF over GST control)	1.22 fold enrichment (6-mer frequency, TF over GST control)	1.19 fold enrichment (6-mer frequency, TF over GST control)		
TGCTTG	1.09 fold enrichment (6-mer frequency, TF over GST control)	1.2 fold enrichment (6-mer frequency, TF over GST control)	1.31 fold enrichment (6-mer frequency, TF over GST control)	1.12 fold enrichment (6-mer frequency, TF over GST control)	1.4 fold enrichment (6-mer frequency, TF over GST control)	1.26 fold enrichment (6-mer frequency, TF over GST control)		1.21 fold enrichment (6-mer frequency, TF over GST control)	
AAGTTG	1.05 fold enrichment (6-mer frequency, TF over GST control)	1.16 fold enrichment (6-mer frequency, TF over GST control)	1.08 fold enrichment (6-mer frequency, TF over GST control)	1.14 fold enrichment (6-mer frequency, TF over GST control)	1.12 fold enrichment (6-mer frequency, TF over GST control)		1.12 fold enrichment (6-mer frequency, TF over GST control)	1.02 fold enrichment (6-mer frequency, TF over GST control)	
GGGCTA	1.04 fold enrichment (6-mer frequency, TF over GST control)	1.06 fold enrichment (6-mer frequency, TF over GST control)	1.23 fold enrichment (6-mer frequency, TF over GST control)	1.17 fold enrichment (6-mer frequency, TF over GST control)	1.29 fold enrichment (6-mer frequency, TF over GST control)		1 fold enrichment (6-mer frequency, TF over GST control)	1.11 fold enrichment (6-mer frequency, TF over GST control)	1.15 fold enrichment (6-mer frequency, TF over GST control)
